Compounds without any hit were thinned out: in the full panel of roughly 83,000, 20% have a hit.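 Results are percent growth after 48 hours of single-concentration exposure. 100 means growth as in untreated cells, lower positive values show inhibition; negative values down to -100 show cell death.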 Values without a mark were called inactive. Calls of active or inactive are those of the source. How the source made its calls: active means growth percent below 10; inactive means the rest.
How the values were obtained:
Experiment in all cases: NCI-60 one-dose screen, 48 h (100 = growth as untreated, 0 = no growth, -100 = all killed)
Settings in all cases: 10 µM unless noted
HCT-15 colon = test system: HCT-15 colon
HT29 colon = test system: HT29 colon
SNB-75 CNS = test system: SNB-75 CNS
SNB-19 CNS = test system: SNB-19 CNS
U251 CNS = test system: U251 CNS
PC-3 prostate = test system: PC-3 prostate
SK-MEL-5 melanoma = test system: SK-MEL-5 melanoma
UACC-62 melanoma = test system: UACC-62 melanoma
LOX IMVI melanoma = test system: LOX IMVI melanoma
SK-MEL-28 melanoma = test system: SK-MEL-28 melanoma
SK-MEL-2 melanoma = test system: SK-MEL-2 melanoma
EKVX NSCLC = test system: EKVX NSCLC
SN12C renal = test system: SN12C renal
UO-31 renal = test system: UO-31 renal
TK-10 renal = test system: TK-10 renal
ACHN renal = test system: ACHN renal
CAKI-1 renal = test system: CAKI-1 renal
A498 renal = test system: A498 renal
CCRF-CEM leukemia = test system: CCRF-CEM leukemia
MOLT-4 leukemia = test system: MOLT-4 leukemia

SMILES	growth (HCT-15 colon)	growth (HT29 colon)	growth (SNB-75 CNS)	growth (SNB-19 CNS)	growth (U251 CNS)	growth (PC-3 prostate)	growth (SK-MEL-5 melanoma)	growth (UACC-62 melanoma)	growth (LOX IMVI melanoma)	growth (SK-MEL-28 melanoma)	growth (SK-MEL-2 melanoma)	growth (EKVX NSCLC)	growth (SN12C renal)	growth (UO-31 renal)	growth (TK-10 renal)	growth (ACHN renal)	growth (CAKI-1 renal)	growth (A498 renal)	growth (CCRF-CEM leukemia)	growth (MOLT-4 leukemia)
O=C(Nc1cccc(Cl)c1)Nc1ccccc1Cl	93.6%	80.8%	89.4%	102%	87.3%	57.1%	102%	63.7%	89.1%	95.4%	98.5%	72.1%	81.5%	69.8%	88.5%	89.9%	71.4%	63.4%	84.7%	75%
C/C(=N\NC(=O)CSc1nc2ccccc2c(=O)n1CCc1ccc(S(N)(=O)=O)cc1)c1ccc(Br)cc1	94.7%	44.7%	84.7%	63.9%	8.33% (active)	44.9%	61.5%	79%	63.3%	79.7%	80.4%	88.2%	92.2%	78.3%	106%	93.6%	79.8%	97.5%	76.7%	55.3%
Nc1c(C(=O)C[C@@H](N)CO)ccc2c1C(=O)CCO2	6.97% (active)	-3.16% (active)	86.2%	27.4%	16.7%	57%	60.8%	30.5%	-61.7% (active)	39.1%	46.8%	97.8%	32.7%	45.5%	71.4%	45.6%	29.8%	-37.5% (active)	20.6%	33.4%
C[C@@H]1N=C(c2ccc3ccccc3c2)Nc2nc3ccccn3c2C1=O	33.8%	5.93% (active)	37.1%	53.3%	32.5%	52%	35.3%	48.8%	48.5%	59.9%	36.3%	75.6%	60.1%	55.6%	64.4%	55.4%	38.5%	47.3%	52.9%	34.5%
COc1ccc(N=C2CSc3nnc(-c4cc(F)c(Cl)cc4Cl)n3N2)cc1	5.01% (active)	-66.9% (active)	-60.6% (active)	0.21% (active)	-52.2% (active)	-55% (active)	-63.1% (active)	20.9%	-42.1% (active)	-31.3% (active)	25.8%	10.8%	7.26% (active)	-69.5% (active)	-48.1% (active)	-26.2% (active)	-11.2% (active)	-41.7% (active)	-24.4% (active)	-4.82% (active)
c1ccc(-c2ccc(-c3ccccc3)[nH]2)cc1	94.8%	101%	87.9%	104%	105%	99.8%	99%	87.2%	103%	107%	98.7%	75.6%	95.5%	87%	138%	100%	83.6%	63.7%	90.9%	80.3%
Cn1cnc([N+](=O)[O-])c1S(=O)(=O)Oc1ccccc1	55%	88.7%	103%	102%	90.5%	86.5%	99.6%	99.4%	59.5%	106%	98.2%	103%	99.2%	75.1%	101%	17.1%	62.9%	108%	6.29% (active)	76.5%
CC1(C)CC(=O)c2cc3c(N)c(C(=O)Nc4ccc(Cl)cc4)sc3nc2C1	108%	96.4%	114%	114%	103%	105%	96%	105%	109%	118%	101%	93.2%	110%	109%	95.2%	117%	134%	75.6%	97.2%	104%
COc1cc(/C=C2\CN(C(=O)OC(C)(C)C)C/C(=C\c3ccc(O)c(OC)c3)C2=O)ccc1O	98.4%	96.5%	94.8%	87.3%	92.9%	81.7%	93.4%	82.4%	92.4%	111%	86.2%	92.8%	88.9%	81%	105%	100%	74.2%	104%	101%	47.4%
CCOC(=O)c1ccc(NC(=O)CSC(N)=O)cc1	99.4%	126%	149%	91.1%	94.1%	85.6%	103%	96.8%	85.7%	128%	98.6%	128%	107%	56.6%	113%	102%	108%	111%	103%	84.6%
COc1ccc(C2c3cccn3-c3ccccc3N2C(C)=O)cc1 (stereo not given)	87.7%	115%	77.4%	100%	106%	78.4%	96.1%	86.3%	96.1%	108%	117%	85.9%	99.8%	70.6%	103%	99%	84.2%	86%	88.3%	1.08% (active)
COc1cccc(C2C(C#N)=C(N)Oc3cc4c(cc32)OCO4)c1 (stereo not given)	16.4%	8.91% (active)	8.73% (active)	39.2%	23.4%	27.4%	4.73% (active)	33.6%	23.1%	43%	64.7%	47.9%	23.8%	39.3%	80%	29.3%	52.4%	1.43% (active)	17.4%	19.4%
O=C1Nc2ccc(Cl)cc2/C1=C\c1c(-c2ccc(F)cc2)nc2ccccn12	21.4%	0.999% (active)	-49.4% (active)	41.6%	23.2%	18.8%	-28.4% (active)	7.95% (active)	-30.1% (active)	6.38% (active)	66.2%	33.8%	6.4% (active)	6.63% (active)	82.8%	31.4%	40.2%	-18% (active)	5.38% (active)	-4.17% (active)
CCOC(=O)C1=C(C(=O)OCC)N(c2cc(OC)c(OC)c(OC)c2)C(N)=C(C#N)C1c1cc(=O)[nH]c2ccccc12 (stereo not given)	106%	112%	83%	98.4%	98.7%	123%	95.9%	88.6%	93.7%	114%	115%	89.3%	98.5%	76.8%	100%	97.6%	87%	78.1%	113%	100%
CCOC(=O)Nc1ccc2nc(Sc3ccc(Cl)cc3)sc2c1	25.5%	19.4%	-12% (active)	48.3%	36.1%	34.3%	6.76% (active)	33.8%	47.9%	38.1%	46.8%	57.6%	40.4%	43.9%	53.1%	61.5%	19.2%	58%	20.2%	37.8%
CC(C)[C@@]12C[C@@H](OC(=O)[C@H]3CO3)[C@@](C)(O1)[C@@H]1CC[C@@H](C)[C@H]1[C@@H]2OC(=O)/C=C/c1ccccc1	55.5%	84.3%	71.4%	86.6%	67.8%	60.7%	93.4%	70.1%	70.9%	106%	82.4%	71.9%	52.5%	-8.95% (active)	103%	23.5%	46.6%	-61.1% (active)	81.9%	72.8%
